For experiment [1], the target named is Focal adhesion kinase 1 (Homo sapiens) (UniProt Q05397). The note with it: at 10 µM.
Experiment [2] has as its target Fibroblast growth factor receptor 1 (Homo sapiens) (UniProt P11362). The note with it: at 1 µM.
For experiment [3] the target is unchanged. The note with it: at 10 µM.
The target in experiment [4] is Fibroblast growth factor receptor 2 (Homo sapiens) (UniProt P21802). The note with it: at 10 µM.
The target of experiment [5] is Fibroblast growth factor receptor 3 (Homo sapiens) (UniProt P22607). The note with it: at 1 µM.
The target is the same in experiment [6]. The note with it: at 10 µM.
In experiment [7] the target is Fibroblast growth factor receptor 4 (Homo sapiens) (UniProt P22455). The note with it: at 1 µM.
Experiment [8] has the same target. Particulars: at 10 µM.
Experiment [9] addresses Fibroblast growth factor receptor 2 (Homo sapiens) (UniProt P21802). Particulars: at 1 µM.
The target of experiment [10] is Tyrosine-protein kinase Fer (Homo sapiens) (UniProt P16591). The note with it: at 1 µM.
Chain of Tyrosine-protein kinase Fer (Homo sapiens) (P16591 whole entry, looked up): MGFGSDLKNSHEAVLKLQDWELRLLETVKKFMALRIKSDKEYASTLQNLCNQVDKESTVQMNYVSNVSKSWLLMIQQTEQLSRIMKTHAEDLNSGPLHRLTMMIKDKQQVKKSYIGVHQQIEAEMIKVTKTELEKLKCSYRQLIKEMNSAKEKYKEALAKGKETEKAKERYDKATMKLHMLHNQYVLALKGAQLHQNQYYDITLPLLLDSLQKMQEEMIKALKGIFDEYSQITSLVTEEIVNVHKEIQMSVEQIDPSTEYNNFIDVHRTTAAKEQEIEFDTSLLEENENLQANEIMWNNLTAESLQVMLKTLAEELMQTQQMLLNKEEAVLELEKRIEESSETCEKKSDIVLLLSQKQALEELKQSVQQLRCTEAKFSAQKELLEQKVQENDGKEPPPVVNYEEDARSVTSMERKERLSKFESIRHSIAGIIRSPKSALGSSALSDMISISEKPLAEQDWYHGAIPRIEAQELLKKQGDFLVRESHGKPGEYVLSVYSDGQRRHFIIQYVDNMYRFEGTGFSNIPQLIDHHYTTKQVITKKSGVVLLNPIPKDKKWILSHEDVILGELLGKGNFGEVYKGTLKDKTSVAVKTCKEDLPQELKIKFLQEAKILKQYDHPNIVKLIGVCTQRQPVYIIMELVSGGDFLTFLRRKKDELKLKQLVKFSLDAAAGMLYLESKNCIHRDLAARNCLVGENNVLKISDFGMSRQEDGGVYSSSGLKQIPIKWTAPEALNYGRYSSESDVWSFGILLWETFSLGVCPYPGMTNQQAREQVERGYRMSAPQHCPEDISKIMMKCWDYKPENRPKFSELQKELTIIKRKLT

Chain of Fibroblast growth factor receptor 2 (Homo sapiens) (P21802 22-821 limits assumed): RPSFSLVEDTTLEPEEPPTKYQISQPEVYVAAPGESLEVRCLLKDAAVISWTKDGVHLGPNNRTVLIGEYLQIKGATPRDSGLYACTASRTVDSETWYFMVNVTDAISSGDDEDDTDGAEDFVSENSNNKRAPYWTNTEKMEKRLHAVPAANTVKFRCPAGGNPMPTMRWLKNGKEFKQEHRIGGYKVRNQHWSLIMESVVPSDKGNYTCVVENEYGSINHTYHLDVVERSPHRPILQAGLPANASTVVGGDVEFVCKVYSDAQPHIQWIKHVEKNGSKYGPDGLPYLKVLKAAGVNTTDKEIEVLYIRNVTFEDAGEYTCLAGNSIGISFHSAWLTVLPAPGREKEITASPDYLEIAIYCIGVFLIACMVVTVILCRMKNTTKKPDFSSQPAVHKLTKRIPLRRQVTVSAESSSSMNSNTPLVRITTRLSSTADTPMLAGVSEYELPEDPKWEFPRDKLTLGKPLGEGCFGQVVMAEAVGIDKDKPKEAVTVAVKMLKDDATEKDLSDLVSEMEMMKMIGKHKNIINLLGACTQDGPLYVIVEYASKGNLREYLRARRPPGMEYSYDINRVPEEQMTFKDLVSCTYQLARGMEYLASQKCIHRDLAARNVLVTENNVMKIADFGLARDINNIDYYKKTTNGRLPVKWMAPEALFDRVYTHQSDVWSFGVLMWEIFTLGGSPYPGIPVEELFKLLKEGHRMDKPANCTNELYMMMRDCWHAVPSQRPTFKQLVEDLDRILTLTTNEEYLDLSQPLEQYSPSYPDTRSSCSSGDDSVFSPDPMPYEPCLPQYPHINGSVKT
Chain of Focal adhesion kinase 1 (Homo sapiens) (Q05397 2-1052 limits assumed): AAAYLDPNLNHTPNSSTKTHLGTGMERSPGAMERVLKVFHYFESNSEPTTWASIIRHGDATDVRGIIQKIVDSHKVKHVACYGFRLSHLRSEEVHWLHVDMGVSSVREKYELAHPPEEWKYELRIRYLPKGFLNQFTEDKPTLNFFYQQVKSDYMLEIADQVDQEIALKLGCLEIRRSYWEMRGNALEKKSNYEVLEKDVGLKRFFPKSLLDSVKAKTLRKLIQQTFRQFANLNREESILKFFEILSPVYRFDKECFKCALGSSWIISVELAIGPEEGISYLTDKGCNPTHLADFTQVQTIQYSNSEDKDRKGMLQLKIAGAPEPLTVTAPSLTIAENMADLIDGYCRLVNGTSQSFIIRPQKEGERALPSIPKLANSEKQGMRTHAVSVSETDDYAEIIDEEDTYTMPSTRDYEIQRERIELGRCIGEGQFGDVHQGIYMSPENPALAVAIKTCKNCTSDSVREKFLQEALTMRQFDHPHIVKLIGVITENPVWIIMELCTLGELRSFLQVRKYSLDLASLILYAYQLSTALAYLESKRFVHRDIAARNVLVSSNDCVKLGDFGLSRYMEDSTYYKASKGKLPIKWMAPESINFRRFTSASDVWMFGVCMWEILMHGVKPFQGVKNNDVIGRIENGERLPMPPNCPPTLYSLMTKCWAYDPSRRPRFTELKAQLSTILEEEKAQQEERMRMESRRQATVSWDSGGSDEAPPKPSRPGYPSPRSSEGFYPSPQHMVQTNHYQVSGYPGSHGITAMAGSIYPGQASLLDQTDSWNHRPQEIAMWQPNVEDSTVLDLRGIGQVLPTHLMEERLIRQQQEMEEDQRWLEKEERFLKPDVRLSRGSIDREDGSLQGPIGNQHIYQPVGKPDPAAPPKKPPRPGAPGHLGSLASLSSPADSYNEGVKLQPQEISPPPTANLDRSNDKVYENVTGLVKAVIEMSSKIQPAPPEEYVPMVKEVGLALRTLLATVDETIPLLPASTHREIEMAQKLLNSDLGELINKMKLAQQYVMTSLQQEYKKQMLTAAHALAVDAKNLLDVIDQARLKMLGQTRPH
Chain of Fibroblast growth factor receptor 1 (Homo sapiens) (P11362 22-822 limits assumed): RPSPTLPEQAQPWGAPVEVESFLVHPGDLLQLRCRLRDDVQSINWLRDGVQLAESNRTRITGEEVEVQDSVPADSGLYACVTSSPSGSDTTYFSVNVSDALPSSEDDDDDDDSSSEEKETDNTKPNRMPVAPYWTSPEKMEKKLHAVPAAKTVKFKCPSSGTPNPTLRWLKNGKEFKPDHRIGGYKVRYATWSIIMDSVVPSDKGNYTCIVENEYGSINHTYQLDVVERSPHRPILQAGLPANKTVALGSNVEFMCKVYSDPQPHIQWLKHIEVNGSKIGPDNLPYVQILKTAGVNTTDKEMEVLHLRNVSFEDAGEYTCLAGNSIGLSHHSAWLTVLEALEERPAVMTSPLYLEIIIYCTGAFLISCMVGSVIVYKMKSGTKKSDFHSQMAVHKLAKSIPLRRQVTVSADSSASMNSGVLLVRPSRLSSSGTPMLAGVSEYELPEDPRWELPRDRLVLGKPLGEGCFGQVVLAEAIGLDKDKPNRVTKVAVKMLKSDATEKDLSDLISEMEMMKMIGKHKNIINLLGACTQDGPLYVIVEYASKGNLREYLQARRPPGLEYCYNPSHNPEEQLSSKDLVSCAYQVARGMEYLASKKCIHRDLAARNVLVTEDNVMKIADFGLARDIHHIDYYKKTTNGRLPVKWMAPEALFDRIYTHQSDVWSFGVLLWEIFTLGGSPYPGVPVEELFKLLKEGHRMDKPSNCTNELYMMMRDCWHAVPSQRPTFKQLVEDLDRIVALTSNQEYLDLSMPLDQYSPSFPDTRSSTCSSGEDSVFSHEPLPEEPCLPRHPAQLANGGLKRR
Chain of Fibroblast growth factor receptor 4 (Homo sapiens) (P22455 22-802 limits assumed): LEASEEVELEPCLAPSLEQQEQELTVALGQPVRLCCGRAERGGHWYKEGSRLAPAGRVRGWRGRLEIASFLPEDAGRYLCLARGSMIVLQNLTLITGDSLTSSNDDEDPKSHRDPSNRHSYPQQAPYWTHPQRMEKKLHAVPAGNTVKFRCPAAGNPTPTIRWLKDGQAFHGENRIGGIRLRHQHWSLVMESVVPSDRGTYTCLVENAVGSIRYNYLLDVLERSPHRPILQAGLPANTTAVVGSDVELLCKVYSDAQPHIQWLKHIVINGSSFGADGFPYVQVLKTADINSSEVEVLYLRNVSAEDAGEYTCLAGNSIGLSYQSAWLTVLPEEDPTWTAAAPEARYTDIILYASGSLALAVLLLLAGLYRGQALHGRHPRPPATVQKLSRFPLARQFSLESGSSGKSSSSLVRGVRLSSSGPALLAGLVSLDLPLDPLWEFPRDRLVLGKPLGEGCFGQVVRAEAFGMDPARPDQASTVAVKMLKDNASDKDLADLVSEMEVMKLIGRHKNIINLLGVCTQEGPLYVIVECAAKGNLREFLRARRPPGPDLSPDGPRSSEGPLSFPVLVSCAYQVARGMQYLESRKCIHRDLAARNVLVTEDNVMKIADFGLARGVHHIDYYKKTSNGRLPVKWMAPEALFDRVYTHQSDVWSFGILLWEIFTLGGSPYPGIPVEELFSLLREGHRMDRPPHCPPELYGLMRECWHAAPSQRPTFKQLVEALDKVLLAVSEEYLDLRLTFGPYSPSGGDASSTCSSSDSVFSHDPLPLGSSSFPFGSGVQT
Chain of Fibroblast growth factor receptor 3 (Homo sapiens) (P22607 23-806 limits assumed): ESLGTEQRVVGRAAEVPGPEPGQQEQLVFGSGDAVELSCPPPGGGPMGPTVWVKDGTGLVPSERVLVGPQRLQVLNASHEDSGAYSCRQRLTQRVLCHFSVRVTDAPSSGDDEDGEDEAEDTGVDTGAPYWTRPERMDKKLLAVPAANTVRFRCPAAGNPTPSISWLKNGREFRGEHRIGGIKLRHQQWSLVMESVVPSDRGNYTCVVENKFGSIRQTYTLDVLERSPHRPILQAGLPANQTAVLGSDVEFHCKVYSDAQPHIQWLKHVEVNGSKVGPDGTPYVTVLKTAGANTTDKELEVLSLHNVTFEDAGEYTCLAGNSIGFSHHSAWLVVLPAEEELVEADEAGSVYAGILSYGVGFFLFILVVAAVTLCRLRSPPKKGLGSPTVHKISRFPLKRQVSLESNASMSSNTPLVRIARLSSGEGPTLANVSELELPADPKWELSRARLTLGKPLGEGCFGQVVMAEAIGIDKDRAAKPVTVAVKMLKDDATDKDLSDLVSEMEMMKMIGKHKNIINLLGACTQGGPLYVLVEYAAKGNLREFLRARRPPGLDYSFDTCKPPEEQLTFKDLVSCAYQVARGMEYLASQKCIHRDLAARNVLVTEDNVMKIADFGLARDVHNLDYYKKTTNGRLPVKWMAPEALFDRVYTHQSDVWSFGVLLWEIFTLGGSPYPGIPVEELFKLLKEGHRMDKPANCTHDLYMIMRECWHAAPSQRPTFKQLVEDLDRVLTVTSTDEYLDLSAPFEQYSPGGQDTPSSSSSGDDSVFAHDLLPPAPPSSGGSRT

With `Cc1cc2ncc(-c3ccccc3)nc2cc1C`, the residual activity was determined as 92% in [1]; 86% in experiment [2]; 101% in experiment [3]; 102% in experiment [4]; 85% in experiment [5]; 95% in experiment [6]. Besides, the residual activity in experiment [7] came to 134%; in [8], 93%.

As to `Cc1nc2cc3nc(-c4cccs4)cnc3cc2n1C`, the residual activity came to 105% in experiment [1]; 102% in experiment [2]; 41% in experiment [3]; 72% in experiment [9]; 30% in experiment [4]; 79% in [5]. In addition, the residual activity in experiment [6] amounted to 23%; in [7], 119%; in [8] it was 95%; in experiment [10], 113%.

As to `c1ccc(-c2n[nH]c3c2oc2ccccc23)cc1`, the residual activity stood at 76% in experiment [1]; 90% in [2]; 36% in [3]; 52% in experiment [4]; 98% in [5]; 59% in [6].

For the compound `COc1cccc(-c2cc(=O)c3ccccc3o2)c1N`, the residual activity in experiment [1] was 116%; in [2], 143%; in experiment [3], 105%; in experiment [9], 102%; in experiment [4] it was 92%; in experiment [5], 100%. Moreover, the residual activity in [6] was 99%; in [7] it was 128%; in experiment [8], 98%; in [10], 107%.

Regarding `COc1cc2ncc(-c3ccccc3)nc2cc1OC`, the values for the residual activity in experiment [1], in [9] and in experiment [4] were 95%, 100% and 93%, respectively.

Regarding `O=C1Nc2ccccc2/C1=C1/Nc2ccccc2/C1=N\OCCC(O)CO` (configuration not stated), the residual activity is 1% in [1]; 2% in experiment [2]; -1% in experiment [3]; 20% in [9]; 2% in [4]; 22% in experiment [5]. Moreover, the residual activity in experiment [6] stood at 23%; in experiment [10] it was 37%.

As to `Cc1cncc2cccc(S(=O)(=O)N3CCCN(C(=O)CN)C[C@H]3C)c12`, the residual activity in experiment [2] amounted to 76%; in [3] it was 20%; in experiment [6] it was 93%.

As to `CN(C)CCCn1cc(C2=C(c3c[nH]c4ccccc34)C(=O)NC2=O)c2ccccc21`, the residual activity came out at 37% in [1]; 50% in experiment [2]; 3% in experiment [3]; 88% in experiment [9]; 33% in experiment [4]; 29% in [6]. Also, the residual activity turned out to be 121% in experiment [7], 70% in experiment [8] and 113% in [10].

Take `CO[C@H]1C[C@@H]2CC[C@@H](C)[C@@](O)(O2)C(=O)C(=O)N2CCCC[C@H]2C(=O)O[C@H]([C@H](C)C[C@@H]2CC[C@@H](O)[C@H](OC)C2)CC(=O)[C@H](C)/C=C(\C)[C@@H](O)[C@@H](OC)C(=O)[C@H](C)C[C@H](C)/C=C/C=C/C=C/1C`: the residual activity in experiment [1] came to 83%; in experiment [2] it was 111%; in [3], 63%; in [9], 115%; in experiment [4], 114%; in experiment [5], 97%. Moreover, the residual activity was found to be 107% in experiment [6], 138% in experiment [7], 145% in experiment [8] and 106% in [10].

Regarding `COc1cc2ncnc(Nc3ccc(Oc4ccccc4)cc3)c2cc1OC`, the residual activity in [1] turned out to be 71%; in [3], 48%; in experiment [9], 65%; in experiment [4], 33%; in [5], 78%; in experiment [6] it was 54%. Moreover, the residual activity was found to be 121% in [7], 109% in experiment [8] and 110% in experiment [10].

For `Nc1n[nH]c2nnc(-c3c(-c4ccccc4)nn4ccccc34)cc12`, the residual activity was 83% in experiment [1]; 110% in experiment [2]; 61% in experiment [3]; 98% in experiment [9]; 83% in [4]; 102% in experiment [6]. Moreover, the residual activity came to 101% in [7], 94% in [8] and 95% in [10].

In the case of `COc1cc2ncnc(Nc3ccc(NC(=O)c4ccccc4)cc3)c2cc1OC`, the residual activity was found to be 75% in experiment [1], 92% in experiment [4], 82% in [8] and 111% in experiment [10].

With `Cc1nc(-c2ccccc2)c(-c2ccncc2)o1`, the residual activity in experiment [1] came to 98%; in experiment [2], 120%; in experiment [3] it was 83%; in experiment [9], 86%; in [4], 74%; in experiment [5], 121%. Moreover, the residual activity in experiment [6] is 114%; in experiment [7], 109%; in [8], 99%; in [10] it was 101%.

Regarding `N#CCCc1ccc2c(c1)-c1[nH]c3ccc([N+](=O)[O-])cc3c1CC(=O)N2`, the residual activity is 22% in experiment [1], 47% in experiment [2], 17% in experiment [3] and 48% in [4].

On to `O=C1NC(=O)/C(=C\c2ccc3nccnc3c2)S1`, for which the residual activity worked out at 83% in experiment [1]; 113% in experiment [2]; 91% in [3]; 98% in experiment [9]; 101% in experiment [4]; 96% in [5]. In addition, the residual activity in experiment [6] was 104%; in [7], 119%; in [8], 88%; in experiment [10] it was 110%.

Turning to `C[C@@H](N)[C@H]1CC[C@H](C(=O)Nc2ccncc2)CC1`, the residual activity in experiment [1] was found to be 96%; in experiment [2] it was 95%; in [3] it was 98%; in experiment [9], 102%; in [4], 82%; in experiment [6], 93%. Also, the residual activity in [7] was found to be 100%; in experiment [8] it was 103%; in experiment [10] it was 100%.

Take `O=C1Nc2ccc(Br)cc2/C1=C\c1cc2c([nH]1)CCCC2`: the residual activity was found to be 58% in experiment [1]; 81% in experiment [2]; 81% in [3]; 63% in experiment [9]; 53% in experiment [4]; 119% in experiment [10].

For the compound `CC(=O)O/N=C1\C(=C2\C(=O)Nc3cc(Br)ccc32)Nc2ccccc21`, the residual activity stood at 59% in experiment [1]; 17% in experiment [2]; 0% in experiment [3]; 73% in experiment [9]; 18% in [4]; 84% in [5]. Moreover, the residual activity in [6] was determined as 22%; in experiment [8], 69%; in experiment [10], 94%.

Take `CN(C)c1ccc(/C=C2\C(=O)Nc3ccccc32)cc1`: the residual activity in experiment [1] turned out to be 62%; in experiment [2] it was 61%; in experiment [3], 10%; in experiment [9] it was 94%; in experiment [4] it was 38%; in [5], 89%. For the same compound, the residual activity stood at 64% in experiment [6], 122% in [7], 110% in experiment [8] and 109% in [10].

Consider `O=C1c2ccccc2-[n+]2ccc3c([nH]c4ccccc43)c21`, for which the residual activity in experiment [1] amounted to 90%; in experiment [2] it was 100%; in [3], 78%; in experiment [9] it was 107%; in experiment [4], 84%; in experiment [5], 96%. Moreover, the residual activity in experiment [6] came to 114%; in [7] it was 109%; in experiment [8], 97%; in [10], 92%.

Values taken from ChEMBL document CHEMBL2218924, “A broad activity screen in support of a chemogenomic map for kinase signalling research and drug discovery” (Biochem J, 2013).
